Assay results: publication PMC7819943, “Rice protein-binding microarrays: a tool to detect cis-acting elements near promoter regions in rice”
Over roughly 68,000 sequences, “fluorescence intensity (a.u.)” has its median near 9,100; the highest 2% begin near 16,000. Only a selection was taken, and the highest values are over-represented in it overall.

biological target: OsWRKY34 (Oryza sativa, UniProt Q0JBA9 1-250); assay: protein-binding microarray (RPBM); PBS, 2% BSA, 51.3 ng/ul salmon testes DNA, 50 uM zinc acetate, 200 nM TF, 25 C, 1 h; high values mean tight binding; details: protein: recombinant; tags: N-terminal polyhistidine and DsRed monomer fusion (pET32a); label: CyDye5-dUTP incorporated in the synthesized complementary strand; 3' TTTTT single-stranded linker to array surface; dsDNA, one strand shown
Sequence (Q0JBA9 entry or part of it): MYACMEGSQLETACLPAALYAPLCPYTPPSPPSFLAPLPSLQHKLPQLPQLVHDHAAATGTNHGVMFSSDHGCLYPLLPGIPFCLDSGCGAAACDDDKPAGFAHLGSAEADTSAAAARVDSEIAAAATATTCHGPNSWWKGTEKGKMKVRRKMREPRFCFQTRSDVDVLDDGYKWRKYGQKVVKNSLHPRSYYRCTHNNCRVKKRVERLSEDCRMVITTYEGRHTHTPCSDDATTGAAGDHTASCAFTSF
Outline: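 Binding signal is defined as the fluorescence intensity of each feature in arbitrary units, read on an Axon 4000B scanner. Transcription factors with N-terminal polyhistidine and DsRed fusions came from E. coli BL21-CodonPlus and were purified on Ni–NTA. They were incubated at 200 nM for 1 h at 25 °C on a custom Agilent array that had been made double-stranded with Cy5-dUTP, with 50 µM zinc acetate present, and the array was washed.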

Row | Sequence | binding signal
1 | AGAATGGTCTTATATGTTGTGTAGTGGTGTGTGGGCGTGTCGGAGTCACCTAGTGCAG | 8170 fluorescence intensity (a.u.)
2 | GTTCATCAATCTACTGTACTGGCCTCCTTCTCAGCTCTCACGGAGTCACCTAGTGCAG | 9300 fluorescence intensity (a.u.)
3 | TTATTTTGTGATTACTATCTCTCCGTTCATGTTTCTATCTCGGAGTCACCTAGTGCAG | 16400 fluorescence intensity (a.u.)
4 | ACTTTATCTTTGCCGCCGGCCGCCACAACTGCTTCTACGGCGGAGTCACCTAGTGCAG | 9180 fluorescence intensity (a.u.)
5 | ACTAGTGAAGTGTTGCCCGTTGGGTTTGGTGGAGTTTGAACGGAGTCACCTAGTGCAG | 8200 fluorescence intensity (a.u.)
6 | GCTTTCTGTGGTGCATTCTATATTTTTTATATATTATTATCGGAGTCACCTAGTGCAG | 16400 fluorescence intensity (a.u.)
7 | TCCATCAGTTTTGTGAACTCTGTCTGTCACTCGCTCAGCACGGAGTCACCTAGTGCAG | 8940 fluorescence intensity (a.u.)
8 | GGTCATACTCTCTTCGTCCCATTTAATGTACAATCATGCTCGGAGTCACCTAGTGCAG | 8860 fluorescence intensity (a.u.)
9 | GAAGGGTGGGAGGGGAAGGGGAGGACGAGCGGGCGGACGGCGGAGTCACCTAGTGCAG | 11500 fluorescence intensity (a.u.)
10 | TACTCTCTCTGTCCCCTTTTGTTTTTTTTCCTGTATACTGCGGAGTCACCTAGTGCAG | 8690 fluorescence intensity (a.u.)
11 | TTTTTTACCATGGGTCTTGCATTGAATTTTTCTTTTTTTTCGGAGTCACCTAGTGCAG | 9890 fluorescence intensity (a.u.)
12 | ACTGTAGCCCATTTTTGATATGGCCAAGGCCCACATAGCACGGAGTCACCTAGTGCAG | 8260 fluorescence intensity (a.u.)
13 | CGCTCCGCGATTCGTGTTGGTTCTTTTTTTTGTTTCTTGGCGGAGTCACCTAGTGCAG | 8470 fluorescence intensity (a.u.)
14 | TTTCTTTCTTTCTTTCTTGGGATCTTTTCCTTCTTTTTTTCGGAGTCACCTAGTGCAG | 12600 fluorescence intensity (a.u.)
15 | CACATGTTATTACCACCTCATTTTGCGTAAAACACTTAATCGGAGTCACCTAGTGCAG | 8460 fluorescence intensity (a.u.)
16 | TTTTCGTCTATTTTATTACTGTTGCTTGCCTACAATTCTCCGGAGTCACCTAGTGCAG | 13500 fluorescence intensity (a.u.)
17 | GCATTTCCAGGCCCACGGAAGCCACGCTTCTTCTCCAGCGCGGAGTCACCTAGTGCAG | 8060 fluorescence intensity (a.u.)
18 | TCCTTTTTTTTGGGTGCTTTTCTTTTGTATAGCACTGTACCGGAGTCACCTAGTGCAG | 65500 fluorescence intensity (a.u.)
19 | CTTTTTTTTGATTTTTTTTATTTGTGGTTTGGATGTTTTTCGGAGTCACCTAGTGCAG | 9280 fluorescence intensity (a.u.)
20 | GTCGCGCCTGACGCCGCCGTTGCGCCTGCCACCGCCTGTCCGGAGTCACCTAGTGCAG | 8220 fluorescence intensity (a.u.)
21 | GCCTTTTCTTGACTCGGTGGTGGGAGGGGAATTTTCGTGACGGAGTCACCTAGTGCAG | 27000 fluorescence intensity (a.u.)
22 | ATATCGAAATTGATGCTTGACCAGTCAACACTACTTAATCCGGAGTCACCTAGTGCAG | 9070 fluorescence intensity (a.u.)
23 | GCCATTTGTACGTTTCTATTTTCTCAGTAATCAGACCATTCGGAGTCACCTAGTGCAG | 11600 fluorescence intensity (a.u.)
